Assay outcomes (PubChem)
In the library only some 2.9% were active in any assay of this set; here they are far more common.
B2AR arrestin: beta2AR (human) beta-arrestin recruitment activity. Potency, µM (doses to about 46.1 µM), inactives show top-dose activation, usual class: activators. 330,000 tested, 0.02% active. AID 492947. beta-arrestin recruitment to beta2AR, cell-based reporter;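 also: potency is read from the fitted curve at half-maximal effect; 0% = DMSO controls and full agonism = EC100 isoproterenol or metaproterenol; nearly all actives have a fitted effect of over 65% in size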
DRD3 antagonist: antagonists of human D3 dopamine receptor. P35462. D3R cells, DiscoveRx beta-arrestin luminescence, antagonist mode; active compounds read low. max response, negative = inhibition, %. 360,000 tested, 2.5% active; in the data active = max response below about -50%; inconclusive = no clear call, values can overlap the other calls; also: % is scaled to controls: 0 for no effect and ±100 for the full control effect
Target sequence (P35462 whole entry, looked up): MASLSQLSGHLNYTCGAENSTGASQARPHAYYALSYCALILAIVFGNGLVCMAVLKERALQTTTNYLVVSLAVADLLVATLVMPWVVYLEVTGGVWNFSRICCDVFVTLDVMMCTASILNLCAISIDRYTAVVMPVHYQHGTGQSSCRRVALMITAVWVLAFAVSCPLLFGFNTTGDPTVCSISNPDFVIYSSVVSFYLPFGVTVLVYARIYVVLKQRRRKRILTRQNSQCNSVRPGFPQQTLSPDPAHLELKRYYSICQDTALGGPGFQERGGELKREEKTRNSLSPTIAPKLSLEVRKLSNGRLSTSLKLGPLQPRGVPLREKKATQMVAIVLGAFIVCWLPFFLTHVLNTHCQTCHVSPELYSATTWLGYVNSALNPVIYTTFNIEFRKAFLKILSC
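Cells expressing the human receptor were seeded at 1500 cells/well, incubated overnight at 37 degrees C in 5% CO2, then exposed to library compounds with dopamine controls for 90 minutes at 37 degrees C before luminescent detection.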
D3 ag: agonists of human D3 dopamine receptor; D3R DiscoveRx beta-arrestin cells, luminescence, 90 min; max activation, %; 410,000 tested, 0.58% active; in the data active = max activation above about 30%; also: 0% is about no effect
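Cells at 1500/well, incubated overnight, then treated with pinned compounds (dopamine as control) for 90 min at 37 degrees C. DiscoveRx reagent added for 30 - 60 minutes at room temperature; luminescence read.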
IDH1 R132H inh: human IDH1 R132H inhibition; O75874; IDH1-R132H enzyme, NADPH consumption, diaphorase/resazurin fluorescence; Potency, µM (series often up to 76.6 µM), for the others: at the highest dose activity change, negative = inhibition, actives largely listed as inhibitors; 390,000 tested, 0.093% active; AID 602179; also: potency is read from the fitted curve at half-maximal effect; % is scaled to controls: 0 for no effect and ±100 for the full control effect; nearly all actives have a fitted effect of over 65% in size
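IDH1-R132H (0.5 ug/mL dispensed) in pH 7.5 Tris buffer was preincubated 30 min with compound, then given a substrate mix of 0.016 mM NADPH and 2 mM alpha-KG for 80 min at room temperature; remaining NADPH was read by diaphorase/resazurin fluorescence.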
Integrin act MD: activates integrin-mediated alleviation for muscular dystrophy | alpha7betagal myoblasts, beta-gal FDG fluorescence, 48 h | Potency, µM (titrated, usually from 38.3 µM), inactives show at the top dose activation, actives largely listed as activators | 350,000 tested, 0.064% active | AID 624291;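 also: potency is read from the fitted curve at half-maximal effect; 100% = response of the positive control SU9516; nearly all actives have a fitted effect of over 60% in size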
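alpha7betagal+/- myoblasts (passage 13, 250/well) treated 48 h at 37C with compounds at 1:260 dilution of DMSO stock. Lysed, then beta-galactosidase activity read as FDG fluorescence (ex 480/em 540) after 30 min, with pre-read for autofluorescence.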
Active calls of the source: *; ? = inconclusive; . = no result given. Unless noted, calls follow the shape of the dose curve; as a rule, active = well fitted curve in the direction sought with a large enough effect; inconclusive = small, poorly fitted or top-dose-only effect, or another doubt; inactive = no such curve, though single readings can be large; an effect the other way counts as inactive or inconclusive.

SMILES | B2AR arrestin | DRD3 antagonist | D3 ag | IDH1 R132H inh | Integrin act MD
CN(CCCNC(=O)C1CCN(S(=O)(=O)N2CCC3(CC2)OCCO3)CC1)Cc1ccccc1 | 0.2% | 0.4 | 5.2 | -0.8% | -3.8%
Cc1ccc(C(=O)c2cn(Cc3ccccc3C)c3nc(C)ccc3c2=O)cc1 | . | . | 2.3 | ? | .
Cc1c(/C=N/NC(=O)c2ccc(O)cc2)c2ccccn2c1C(=O)c1ccc(F)cc1 | 2.0% | -28.2 | -9.4 | -0.1% | -20.3%
C=C(CN(C)C)C(=O)c1ccc(OC2OC(COC(C)=O)C(OC(C)=O)C(OC(C)=O)C2OC(C)=O)cc1 (configuration not stated) | . | -81.8* | -16.0 | -0.8% | -53.5%
Cc1ccc(F)c(S(=O)(=O)NC(=O)C2(C)CCN2C(=O)c2cccc3ccccc23)c1 (configuration not stated) | . | 4.5 | 71.6* | . | .
CCc1ccc2oc(C(=O)NCCc3ccc(OC)c(OC)c3)cc(=O)c2c1 | . | . | 26.2 | -1.2% | .
CCCCCNCc1cccn1C | -0.1% | ? | -18.8 | 2.0% | -1.5%
CCCOC(=O)c1c(NC(=O)/C=C/c2cnn(C)c2C)sc(C(=O)OCC)c1C | 1.6% | 35.9 | 20.2 | 2.4% | 0.0%
CCc1nc(CN2CCCC(C(=O)c3ccc4c5c(cccc35)CC4)C2)c(C)[nH]1 (configuration not stated) | -1.0% | -51.1* | -20.1 | 4.0% | -69.5%
CC1CCCN(CCC(=O)Nc2ccc(Br)cc2)C1 (configuration not stated) | 0.1% | -86.3* | -31.7 | 11.7% | -23.7%
COc1ccc(Br)cc1/C=C/C(=O)Nc1ccc2ccccc2c1 | 0.5% | -1.3 | -10.3 | 6.5% | 15.9%
CCc1ccc(OCc2cc(=O)n3cc(C)sc3n2)cc1 | . | . | 1.8 | 11.3% | .
COc1ccc(NC(=S)NC(NC(=O)/C=C/c2ccccc2)C(Cl)(Cl)Cl)cc1 (configuration not stated) | 0.1% | -68.9* | -7.2 | 3.3% | -38.2%
CCN[C@@H]1C[C@H](N)[C@@H](OC2OC(CN)=CCC2N)[C@H](O)[C@H]1O[C@H]1OC[C@](C)(O)[C@H](NC)[C@H]1O (some centres not stated) | . | . | 49.1* | . | .
COc1ccc(F)cc1C(=O)C1CCCN(Cc2cccn2-c2ccccn2)C1 (configuration not stated) | 0.1% | ? | -25.7 | -7.5% | -63.6%
CN(C)CCCN(C(=O)c1ccc(C(=O)c2ccccc2)cc1)c1nc2cc3c(cc2s1)OCO3 | -0.2% | -55.4* | -11.8 | 11.0% | -27.7%
O=C(Nc1cccnc1)c1ccc(CN2CCc3ccccc3C2)cc1 | -0.6% | -74.0* | -13.2 | -1.5% | -11.6%
COC(=O)C(NS(=O)(=O)c1ccc(NC(C)=O)cc1)C(C)C (configuration not stated) | -0.7% | -73.9* | -34.3 | 4.5% | 10.5%
CCn1ncc(/C=C/C(=O)Nc2c(C)nn(CC)c2C)c1C | -0.6% | 23.2 | 2.6 | 10.0% | 3.8%
COc1cc(C(=O)Nc2nonc2-c2ccc(C)c(C)c2)cc(OC)c1OC | . | . | -0.7 | . | .
Clc1ncnc2scc(-c3ccc(Br)cc3)c12 | 0.1% | -54.1* | -12.1 | -5.9% | -48.4%
OCCNCCCCOc1cccc(Br)c1 | -1.2% | -26.8 | -26.3 | 3.5% | -39.6%
O=C(c1ccccc1)C1CCN(C(=O)c2cccs2)CC1 | 3.2% | 4.1 | 3.6 | -2.9% | 8.7%
COc1ccc(CCNCC(O)COc2cccc(C)c2)cc1OC (configuration not stated) | . | . | -6.7 | . | .
CCOc1ccc(CCNC(=O)C2=C(C)C(=O)OC23CCCCC3)cc1 | . | . | -2.1 | . | .
SMILES | B2AR arrestin | DRD3 antagonist | D3 ag | IDH1 R132H inh | Integrin act MD
C[C@H](CO)N1C[C@H](C)[C@@H](CN(C)S(C)(=O)=O)Oc2ccc(NC(=O)C3CCCCC3)cc2C1=O | -0.2% | 19.9 | 52.3* | 16.8% | 4.0%
Cc1cccc(CNc2ncnc3ccc(-c4ccc5c(ccn5C)c4)cc23)c1 | -1.0% | . | . | . | .
CCc1ccccc1OCCCCN1CCCCC1 | -0.2% | -87.4* | -14.9 | 6.9% | -16.6%
COc1cccc(C(=O)NCCc2csc3nc(-c4ccccc4F)nn23)c1OC | . | . | 8.2 | -13.1% | .
Cc1ccccc1-c1cnc(C(O)c2ccc(Cl)cc2)[nH]1 (configuration not stated) | . | -7.5 | -10.1 | . | .
COc1cc(C(C)=O)ccc1Oc1ncnc2c1cnn2-c1ccccc1 | 0.4% | 7.6 | 36.1* | -0.1% | 17.8%
Cc1nc([N+](=O)[O-])c(Br)n1CC(=O)c1cccc([N+](=O)[O-])c1 | -0.3% | -50.6* | 5.8 | 1.0% | -31.8%
COCCNc1nc(Oc2cccc3ccccc23)c2sccc2n1 | . | -5.2 | 54.0* | . | .
CS(=O)(=O)c1ccc(S(=O)CC(=O)Oc2ccc(Cl)cc2)c([N+](=O)[O-])c1 (configuration not stated) | -0.8% | -102.3* | -15.5 | -4.0% | -56.5%
COC(=O)c1scc(-c2ccccc2)c1S(=O)(=O)Nc1cccc(C)c1C | . | . | 5.7 | 10.8% | .
CC(C)Oc1ccc(C(=O)NC2CCN(Cc3ccccc3)CC2)cc1 | -0.3% | 12.1 | -4.7 | 10.4% | -43.8%
Cc1ccccc1N1CCN(Cc2cccc(C(=O)O)c2)CC1 | -3.1% | ? | -49.1 | 8.6% | 3.1%
O=C(c1nc[nH]c1C(=O)N1CCc2ccccc2C1)N1CCc2ccccc2C1 | 0.2% | 36.1 | 141.9* | 9.0% | 17.8%
CCOC(=O)/C(=C\c1ccc(Cl)cc1)c1nc2sc(C)c(C)c2c(=O)[nH]1 | -0.5% | -63.0* | 1.3 | -12.7% | -44.9%
CN(C)CCCOC(=O)N1c2ccccc2C=Cc2ccccc21 | -0.5% | -61.5* | -2.0 | -2.3% | -4.6%
Cc1ccc(NC2=C/C(=N/S(=O)(=O)c3cccs3)c3ccccc3C2=O)cc1 | 0.1% | -71.6* | -11.6 | 12.5% | -62.4%
CCOc1ccccc1OCCCCN1CCCC1 | 0.3% | -63.4* | -3.0 | 0.6% | -8.3%
O=C(c1cccc(Cl)c1)N1CCN(CCCc2ccccc2)CC1 | -0.7% | -18.0 | 32.9* | 7.5% | 17.8%
Cn1cc(CN2CCCC(C(=O)c3cc(F)ccc3F)C2)c2ccccc21 (configuration not stated) | 0.2% | -63.6* | -21.5 | 0.0% | -55.7%
Cc1nn(-c2ccccc2)c(C)c1/C=N/n1c(-c2ccncc2)n[nH]c1=S | -0.1% | -52.3* | -7.9 | 6.0% | -23.8%
COc1ccc(NC(=O)C2(C)Cc3c(-c4ccc5c(c4)OCO5)ccnc3O2)cn1 (configuration not stated) | . | -53.3* | -18.2 | . | .
COc1ccc(/C=C(/C#N)c2nc(-c3ccc(-c4ccccc4)cc3)cs2)cc1OC | . | . | 9.4 | -0.2% | .
CC1=C(C)/C(=N\OS(=O)(=O)c2ccc(C)cc2)C=CC1=O | ? | -104.1* | -3.2 | 18.6% | -54.4%
Cc1ccc([N+](=O)[O-])c(OCCCN2CCC(Cc3ccccc3)CC2)c1 | . | -95.5* | -1.5 | -1.3% | -60.5%
COc1ccc2oc(C(=O)OCC(=O)N3CCCC3=O)c(C)c2c1 | -0.1% | -1.4 | -5.9 | 5.8% | 32.2%
COc1ccc(CCN2C(=O)c3[nH]nc(-c4ccccc4O)c3C2c2ccccc2)cc1 (configuration not stated) | . | . | 14.4 | -5.2% | .
O=C(c1ccc2c(c1)OCO2)C1CCCN(Cc2ccc3cccc(F)c3n2)C1 (configuration not stated) | 0.2% | -11.7 | -13.9 | 2.1% | 1.5%
